RGS4-Gao reg – modulates binding of RGS4 to human Galphao | P09471 | Multiplexed bead flow cytometry; actives lie on both sides | binding response (% of control), % at 10 µM | 220,000 compounds, 0.33% hits | AID 1415; in the data active = binding response below about 49% or above about 150%; inactive = in between;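 note: fluorescent Galphao activated with aluminum fluoride binding bead-coupled RGS4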
Target sequence (P09471 whole entry, looked up): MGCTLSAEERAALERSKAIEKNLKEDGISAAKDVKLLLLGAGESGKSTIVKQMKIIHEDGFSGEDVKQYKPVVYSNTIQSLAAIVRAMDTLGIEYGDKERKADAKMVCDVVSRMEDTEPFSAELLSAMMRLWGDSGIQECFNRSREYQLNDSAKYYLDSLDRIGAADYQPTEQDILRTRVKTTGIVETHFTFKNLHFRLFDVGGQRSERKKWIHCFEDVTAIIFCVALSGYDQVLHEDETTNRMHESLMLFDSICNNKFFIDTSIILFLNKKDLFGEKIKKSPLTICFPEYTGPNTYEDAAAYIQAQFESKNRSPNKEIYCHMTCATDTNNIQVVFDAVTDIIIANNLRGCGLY
RGS7-Gao reg – modulates binding of RGS7 to human Galphao. P09471. Multiplexed bead flow cytometry; actives lie on both sides. binding response (% of control), % at 10 µM. 220,000 compounds, 0.35% hits. AID 1439; in the data active = binding response below about 49% or above about 150%; inconclusive = no clear call, values can overlap the other calls; inactive = in between;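 note: fluorescent Galphao held in activated GDP-AlF4 state binding bead-coupled RGS7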
GSH fluor – GSH bead compound fluorescence profile; GSH beads flow cytometry, compound fluorescence 488/530 nm; active compounds read high; fluorescence (KMESF) at 10 µM; 190,000 compounds, 0.25% hits; AID 1776; in the data active = fluorescence above about 89;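 note: glutathione beads carrying GST-tagged Bcl family fusion proteins plus one bare bead set; values are compound well signal with DMSO vehicle wells as background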
RGS16-Gao HTS – regulators of human RGS16-Galphao interaction. O15492+P09471. bead-based flow cytometry RGS16-Galphao binding, fluorescence; actives lie on both sides. binding response (% of control), % at 10 µM. 220,000 compounds, 0.38% hits. AID 1441;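 note: Galphao activated by GDP with aluminum fluoride before binding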
Avidin bead fluor – avidin bead compound fluorescence profile. fluorescence (KMESF) at 10 µM. AID 1775. Avidin beads, compound fluorescence 488/530 nm, flow cytometry; active compounds read high. 220,000 compounds, 0.38% hits; in the data active = fluorescence above about 47
RGS8-Gao – regulators of human RGS8-Galphao interaction; P09471; multiplexed bead flow cytometry, RGS8-Galphao binding; actives lie on both sides; response (percent of control binding), % at 10 µM; 220,000 compounds, 0.34% hits; AID 1423; in the data active = response below about 60% or above about 140%; inactive = in between;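 note: Galphao activated as the GDP aluminium fluoride complex binding bead-coupled RGS8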
RGS4-Gao HTS – modulates binding between human RGS4 and Galphao | RGS4–Galpha-o binding response, % at 10 µM | 1,600 compounds, 99% hits | multiplexed bead flow cytometry, RGS–Galpha-o binding | shares compounds with RGS16-Gao HTS | AID 1504;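 note: fluorescently labeled Galpha-o bound to GDP with aluminium fluoride binding biotinylated RGS beads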
Target sequence (P09471 whole entry, looked up): as above
Target sequence (P49798 whole entry, looked up): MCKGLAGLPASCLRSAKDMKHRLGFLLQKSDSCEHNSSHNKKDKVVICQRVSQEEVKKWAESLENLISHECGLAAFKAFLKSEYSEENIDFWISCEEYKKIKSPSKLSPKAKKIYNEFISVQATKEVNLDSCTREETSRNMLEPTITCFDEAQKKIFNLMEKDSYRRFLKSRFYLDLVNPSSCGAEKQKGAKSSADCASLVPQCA
Biotin-avidin – interferes with biotinylated probe binding to avidin beads; shares compounds with RGS16-Gao HTS; streptavidin beads, fluorescein-biotin binding, flow cytometry; inhibition, % at 10 µM; 1,700 tested, under 10 active; AID 1783;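 active = inhibition above 50%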;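 note: median green fluorescence of gated singlet beads compared with DMSO control wells; 0% = DMSO wells and 100% = complete loss of bead fluorescence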
RGS8-Gao single – confirmation of regulators of human RGS8-Galphao interaction; binding response (% of control), % at 10 µM; shares compounds with RGS16-Gao HTS; 1,700 compounds, 3% hits; bead-based flow cytometry RGS8-Galphao binding, fluorescence; actives lie on both sides; in the data active = binding response below about 72% or above about 130%; inactive = in between;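 note: Galphao activated as GDP AlF4 complex before binding bead RGS8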
RGS7-Gao confirm – RGS7-Galphao interaction regulation, single point confirmation. shares compounds with RGS16-Gao HTS. bead-based flow cytometry RGS7-Galphao binding; actives lie on both sides. response (percent of control binding), % at 10 µM. 1,700 compounds, 7.8% hits. AID 1837; in the data active = response below about 75% or above about 130%; inactive = in between;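 note: fluorescent Galphao activated with GDP and aluminum fluoride binding bead-coupled RGS7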
RGS16-Gao single – confirmation of regulators of human RGS16-Galphao interaction; shares compounds with RGS16-Gao HTS; bead-based flow cytometry, RGS16-Galphao binding; actives lie on both sides; AID 1838; 1,700 compounds, 4% hits; response (% of control binding), % at 10 µM; in the data active = response below about 74% or above about 130%; inactive = in between;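 note: Galphao activated as the GDP aluminium fluoride complex binding bead-coupled RGS16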
RGS4-Gao single – confirmation of regulators of human RGS4-Galphao interaction. binding response (% of control), % at 10 µM. 1,700 compounds, 4% hits. RGS4-Galphao binding, multiplexed bead flow cytometry; actives lie on both sides. shares compounds with RGS16-Gao HTS; in the data active = binding response below about 74% or above about 130%; inactive = in between
RGS19-Gao conf – RGS19-Galphao interaction regulation, single point confirmation; response (percent of control binding), % at 10 µM; shares compounds with RGS16-Gao HTS; bead-based flow cytometry RGS19-Galphao binding; actives lie on both sides; 1,700 compounds, 5% hits; in the data active = response below about 50% or above about 160%; inactive = in between;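 note: 100% = no compound control and 0% = blank background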
Starred values were filed as active, the others as inactive; ? = inconclusive; . = no result given; [ ] = dose if it differs, or a comment. Most compounds without a hit are left out; they make up all but 1.2% or so of the library. Unless noted, the rule behind the calls is not given here.

SMILES | RGS4-Gao reg | RGS7-Gao reg | GSH fluor | RGS16-Gao HTS | Avidin bead fluor | RGS8-Gao | RGS4-Gao HTS | Biotin-avidin | RGS8-Gao single | RGS7-Gao confirm | RGS16-Gao single | RGS4-Gao single | RGS19-Gao conf
Cc1ccccc1OCC(=O)N(Cc1cccs1)C1CCS(=O)(=O)C1 (stereo not drawn) | 89 | 97 | 10 | 99 | 14 | 94 | . | . | . | . | . | . | .
CC1=C(C(=O)OC(C)C)C(c2cccc(F)c2)N2C(=O)C(C)SC2=N1 (stereo not drawn) | . | . | 20 | . | . | . | . | 0 | 101 | 98 | 99 | 100 | 90
Cc1ccc(OCC(=O)N/N=C\c2ccncc2)c(C)c1 | 106 | 105 | 10 | 177*[activator] | 7 | 111 | 106* | . | . | . | . | . | .
O=C1c2ccccc2C(=O)N1CCN1CCOCC1 | 92 | 259*[activator] | 20 | 120 | 233* | 99 | 92* | . | . | . | . | . | .
Cc1c(C(=O)NCc2ccc3c(c2)OCO3)oc2ccccc12 | 92 | 89 | 59 | 22* | 4 | 70 | 92* | -1 | 107 | 105 | 111 | 104 | 118
Cc1cc(=O)[nH]c(SCn2nnc3ccccc3c2=O)n1 | 36* | 30* | 24 | 34 | 12 | 36* | . | -2 | 100 | 97 | 96 | 96 | 103
CCc1nc(SCc2cccnc2)[nH]c(=O)c1C | 108 | 105 | 9 | 309*[activator] | 13 | 124 | 108* | 1 | 92 | 91 | 91 | 92 | 68
CC1=NOC(=O)/C1=C/c1ccc(N(C)C)cc1 | 101 | 102 | 34 | 100 | 13 | 100 | . | . | . | . | . | . | .
CCCNCC1C(Oc2ccc(Cl)cc2)C(=O)N1c1ccccc1C (stereo not drawn) | 105 | 103 | 5 | 110 | 12 | 107 | . | . | . | . | . | . | .
NCc1oc(-c2ccccc2)cc1C(=O)O | 105 | 106 | 9 | 127 | 23 | 111 | . | . | . | . | . | . | .
CCC1S/C(=N/N=C/c2ccco2)N(Cc2ccccc2)C1=O (stereo not drawn) | . | . | . | . | . | . | . | -1 | 101 | 105 | 101 | 102 | 118
Cc1cc(NC(=S)N(Cc2ccc(Br)cc2)Cc2ccc(C(=O)O)cc2)ccc1Cl | 99 | 98 | 15 | 97 | 11 | 98 | . | . | . | . | . | . | .
Cc1ccc(Cl)c(OC(=O)c2nn(C(C)C)c(=O)c3ccccc23)c1 | 101 | 101 | 14 | 248*[activator] | 12 | 119 | 101* | 2 | 103 | 103 | 103 | 105 | 92
CC1(C)CC(=O)C2=C(C1)N(c1ccc(F)cc1)C(N)=C(C#N)C2c1cccs1 (stereo not drawn) | 107 | 107 | 19 | 106 | 4 | 106 | . | . | . | . | . | . | .
S=C(NCCc1cnc[nH]1)NC1CCCC1 | 96 | 94 | 18 | 103 | 10 | 99 | . | . | . | . | . | . | .
CCOC(=O)/C(C#N)=N/Nc1ccccc1OC | 88 | 88 | 10 | 20* | 1 | 65 | 88* | -1 | 102 | 95 | 101 | 98 | 92
CCn1c(O)c(/C=N/N=C/c2ccccc2)c2ccc(C3=NNC(=O)CC3)cc21 | . | . | 37 | . | . | . | . | 2 | 100 | 111 | 103 | 105 | 100
COC(=O)CNC(=O)c1ccc(C)s1 | 100 | 101 | 22 | 99 | 14 | 96 | . | . | . | . | . | . | .
O=[N+]([O-])c1ccc(Nc2nc(NC3CCCCC3)nc(N3CCCC3)n2)cc1 | 170*[activator] | 160*[activator] | 13 | 157 | 27 | 104 | . | 0 | 92 | 98 | 89 | 95 | 85
CC(=O)OC(C)CS(=O)(=O)c1ccccc1 (stereo not drawn) | 35* | 30* | 10 | 21* | 5 | 29* | . | 1 | 107 | 102 | 106 | 102 | 122
Cc1ccc(NCc2n[nH]c(=S)n2Cc2ccccc2)cc1Cl | 111 | 167*[activator] | 11 | 103 | 65* | 98 | 111* | 1 | 101 | 110 | 100 | 102 | 106
Cc1ccc(OCCNS(=O)(=O)c2cccs2)cc1 | 159*[activator] | 154*[activator] | 30 | 157 | 8 | 126 | . | -2 | 96 | 96 | 91 | 93 | 81
CN1C(=O)/C(=N\OC(=O)c2ccccc2Cl)c2ccccc21 | 104 | 107 | 11 | 100 | 7 | 101 | . | . | . | . | . | . | .
O=C(Nc1ccccc1)Nc1nccs1 | 98 | 97 | 14 | 101 | 34 | 103 | . | . | . | . | . | . | .
Cc1ccc(NS(=O)(=O)c2cccc(C(=O)OCC(=O)NCc3ccco3)c2)cc1 | 163*[activator] | 148 | 231* | 444 | 8 | 178*[activator] | . | -1 | 97 | 93 | 94 | 93 | 74
SMILES | RGS4-Gao reg | RGS7-Gao reg | GSH fluor | RGS16-Gao HTS | Avidin bead fluor | RGS8-Gao | RGS4-Gao HTS | Biotin-avidin | RGS8-Gao single | RGS7-Gao confirm | RGS16-Gao single | RGS4-Gao single | RGS19-Gao conf
Cc1ccc(C(=O)NC(O)C(Cl)Cl)cc1 (stereo not drawn) | 161*[activator] | 113 | 19 | 175*[activator] | 2 | 104 | . | 2 | 103 | 103 | 102 | 102 | 107
CC(=O)Nc1ccc(C(=O)Cn2c3[n+](c4c(F)c(F)ccc42)CCCCC3)cc1 | 99 | 96 | 21 | 101 | 5 | 99 | . | . | . | . | . | . | .
CC(C)(C)NC(=O)COC(=O)c1ccc(Cl)nc1 | . | . | 21 | . | . | . | . | 1 | 96 | 64* | 77 | 79 | 45*
C[C@@H]1CC[C@H]2C(=O)N3[C@@H](CC[C@@H](C)[C@@H]3c3ccc(Br)cc3)C(=O)N2[C@H]1c1ccc(Br)cc1 | 101 | 105 | 19 | 93 | 10 | 100 | . | . | . | . | . | . | .
Cc1ccc(S(=O)(=O)NCc2ccc(C(=O)NCc3cccnc3)cc2)cc1 | 103 | 103 | 8 | 119 | 22 | 106 | . | . | . | . | . | . | .
O=C1CCCC2=C1C(c1ccccc1O)C1=C(CCCC1=O)O2 | 113 | 110 | 6 | 259 | 7 | 141*[activator] | 113* | 0 | 100 | 102 | 102 | 101 | 96
O=C(Oc1ccc(Br)cc1)c1cncc(Br)c1 | 171*[activator] | 159*[activator] | 36 | 170 | 89* | 110 | . | 0 | 103 | 112 | 105 | 106 | 102

From PubChem BioAssay
